According to the supplement of paper PMC11006884:
Of roughly 6,500 targets only a part is listed; those with a hit were picked by preference. About 2% of all pairs of compound and target were hits.

Compound: COC(=O)C#Cc1ccccc1 [methyl 3-phenylpropiolate]
Assay: log2 ratio of iodoacetamide-alkyne labeling of the cysteine site, DMSO over compound (competition); higher = stronger covalent engagement of the cysteine by the compound, active = 1 or more
Settings: 500 µM; treatment time 1 h; system: HEK293T cell lysate
Method in brief: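 After 1 h at ambient temperature with vehicle or electrophile (500 µM), HEK293T lysate (2 mg/mL) was labelled for 1 h with iodoacetamide alkyne and clicked to sCIP-TMT reagents. Pooled samples were trypsin-digested overnight at 37 °C, streptavidin-enriched, acid-eluted and analysed by Orbitrap Eclipse LC-MS/MS with FAIMS, then quantified in FragPipe over three replicates with duplicate channels. A cysteine's log2 competition ratio is its mean control-channel over mean compound-channel reporter intensity. Cysteines quantified in only one replicate were not included.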

Sequence of UniProt Q14692 (Q14692 whole entry, looked up): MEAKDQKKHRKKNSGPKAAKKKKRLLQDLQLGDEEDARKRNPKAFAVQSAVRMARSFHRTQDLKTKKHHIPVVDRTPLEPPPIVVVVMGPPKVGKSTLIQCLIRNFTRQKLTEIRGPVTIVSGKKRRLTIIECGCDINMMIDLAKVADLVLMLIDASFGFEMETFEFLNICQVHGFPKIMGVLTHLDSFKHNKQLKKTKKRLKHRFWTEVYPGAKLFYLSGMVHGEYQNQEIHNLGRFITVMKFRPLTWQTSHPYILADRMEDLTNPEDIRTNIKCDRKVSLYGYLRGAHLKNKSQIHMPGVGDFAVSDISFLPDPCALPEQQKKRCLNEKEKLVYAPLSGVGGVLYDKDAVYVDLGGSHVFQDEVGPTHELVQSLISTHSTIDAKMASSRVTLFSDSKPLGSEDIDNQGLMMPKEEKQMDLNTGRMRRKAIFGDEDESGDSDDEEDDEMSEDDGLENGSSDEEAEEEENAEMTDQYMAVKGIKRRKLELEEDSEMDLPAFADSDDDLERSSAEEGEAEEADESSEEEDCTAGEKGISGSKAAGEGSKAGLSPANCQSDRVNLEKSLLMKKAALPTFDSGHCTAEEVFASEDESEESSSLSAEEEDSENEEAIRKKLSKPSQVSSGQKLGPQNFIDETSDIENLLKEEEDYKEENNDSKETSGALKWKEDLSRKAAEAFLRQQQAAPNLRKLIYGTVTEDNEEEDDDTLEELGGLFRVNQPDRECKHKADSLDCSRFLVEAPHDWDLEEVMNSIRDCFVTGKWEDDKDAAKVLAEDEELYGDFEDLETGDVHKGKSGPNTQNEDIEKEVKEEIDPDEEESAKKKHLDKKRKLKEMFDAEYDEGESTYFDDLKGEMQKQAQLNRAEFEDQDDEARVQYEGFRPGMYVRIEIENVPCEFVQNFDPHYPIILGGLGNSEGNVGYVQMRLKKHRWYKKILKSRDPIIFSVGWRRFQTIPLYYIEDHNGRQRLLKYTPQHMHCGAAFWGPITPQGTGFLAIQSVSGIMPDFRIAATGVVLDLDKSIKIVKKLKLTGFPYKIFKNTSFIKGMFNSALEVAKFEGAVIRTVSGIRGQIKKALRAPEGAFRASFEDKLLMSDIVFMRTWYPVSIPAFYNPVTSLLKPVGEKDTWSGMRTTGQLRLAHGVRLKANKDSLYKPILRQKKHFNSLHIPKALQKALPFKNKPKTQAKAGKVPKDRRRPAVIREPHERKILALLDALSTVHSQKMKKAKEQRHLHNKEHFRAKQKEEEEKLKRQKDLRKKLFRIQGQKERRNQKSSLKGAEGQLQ
Sequence of UniProt Q15022 (Q15022 whole entry, looked up): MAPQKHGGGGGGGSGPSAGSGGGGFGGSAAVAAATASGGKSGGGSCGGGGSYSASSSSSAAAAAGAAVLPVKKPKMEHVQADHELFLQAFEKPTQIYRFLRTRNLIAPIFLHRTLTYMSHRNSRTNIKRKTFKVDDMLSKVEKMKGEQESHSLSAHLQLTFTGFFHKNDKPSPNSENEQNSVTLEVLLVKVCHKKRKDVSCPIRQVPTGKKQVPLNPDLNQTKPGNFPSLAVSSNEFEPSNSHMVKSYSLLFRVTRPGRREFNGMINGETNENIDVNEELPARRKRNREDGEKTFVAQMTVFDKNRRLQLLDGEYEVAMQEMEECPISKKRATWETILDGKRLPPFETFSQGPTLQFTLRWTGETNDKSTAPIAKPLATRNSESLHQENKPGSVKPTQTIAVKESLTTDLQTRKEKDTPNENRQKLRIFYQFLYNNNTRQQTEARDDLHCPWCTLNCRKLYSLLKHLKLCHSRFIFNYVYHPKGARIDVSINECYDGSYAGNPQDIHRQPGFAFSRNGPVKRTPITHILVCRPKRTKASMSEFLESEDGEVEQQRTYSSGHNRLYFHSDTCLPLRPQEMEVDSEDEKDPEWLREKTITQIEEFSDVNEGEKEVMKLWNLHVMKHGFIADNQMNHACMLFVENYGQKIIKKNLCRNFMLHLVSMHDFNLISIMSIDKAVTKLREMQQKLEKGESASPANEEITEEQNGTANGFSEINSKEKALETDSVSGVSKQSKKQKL
Sequence of UniProt Q5JTH9 (Q5JTH9 whole entry, looked up): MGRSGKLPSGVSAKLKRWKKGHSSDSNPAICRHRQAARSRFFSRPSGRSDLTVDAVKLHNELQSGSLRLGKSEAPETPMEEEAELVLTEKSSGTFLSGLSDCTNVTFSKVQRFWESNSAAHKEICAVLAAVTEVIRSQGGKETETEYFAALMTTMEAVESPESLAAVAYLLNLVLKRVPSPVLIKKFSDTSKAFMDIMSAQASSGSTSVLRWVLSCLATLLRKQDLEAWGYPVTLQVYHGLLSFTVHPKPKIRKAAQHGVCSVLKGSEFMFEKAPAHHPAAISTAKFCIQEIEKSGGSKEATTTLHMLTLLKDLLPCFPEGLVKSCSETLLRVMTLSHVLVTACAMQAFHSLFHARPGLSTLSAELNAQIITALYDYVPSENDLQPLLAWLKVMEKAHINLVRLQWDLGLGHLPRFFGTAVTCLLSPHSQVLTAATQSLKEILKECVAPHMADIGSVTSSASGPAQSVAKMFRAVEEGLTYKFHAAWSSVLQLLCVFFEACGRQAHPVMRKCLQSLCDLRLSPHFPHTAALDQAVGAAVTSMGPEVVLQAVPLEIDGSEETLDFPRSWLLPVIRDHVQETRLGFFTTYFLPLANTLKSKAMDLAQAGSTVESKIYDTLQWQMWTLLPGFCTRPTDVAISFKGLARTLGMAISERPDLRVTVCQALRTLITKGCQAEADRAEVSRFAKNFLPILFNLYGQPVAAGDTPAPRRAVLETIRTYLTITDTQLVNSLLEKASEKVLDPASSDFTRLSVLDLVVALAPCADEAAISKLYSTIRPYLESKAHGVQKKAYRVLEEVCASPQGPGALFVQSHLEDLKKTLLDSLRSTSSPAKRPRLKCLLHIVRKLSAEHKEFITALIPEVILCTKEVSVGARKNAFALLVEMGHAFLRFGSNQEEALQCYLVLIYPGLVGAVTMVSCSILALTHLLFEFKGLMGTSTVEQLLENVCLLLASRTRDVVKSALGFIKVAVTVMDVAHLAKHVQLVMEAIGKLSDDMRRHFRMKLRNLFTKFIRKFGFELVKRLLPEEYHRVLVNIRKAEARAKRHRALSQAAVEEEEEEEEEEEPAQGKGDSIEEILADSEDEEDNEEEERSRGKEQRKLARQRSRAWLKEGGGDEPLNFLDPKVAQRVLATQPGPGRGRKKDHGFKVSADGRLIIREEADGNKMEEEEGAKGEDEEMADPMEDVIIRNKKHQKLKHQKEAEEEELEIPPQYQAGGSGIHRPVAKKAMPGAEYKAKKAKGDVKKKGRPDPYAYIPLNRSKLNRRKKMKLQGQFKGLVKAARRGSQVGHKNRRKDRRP
Sequence of UniProt Q13642 (Q13642 whole entry, looked up): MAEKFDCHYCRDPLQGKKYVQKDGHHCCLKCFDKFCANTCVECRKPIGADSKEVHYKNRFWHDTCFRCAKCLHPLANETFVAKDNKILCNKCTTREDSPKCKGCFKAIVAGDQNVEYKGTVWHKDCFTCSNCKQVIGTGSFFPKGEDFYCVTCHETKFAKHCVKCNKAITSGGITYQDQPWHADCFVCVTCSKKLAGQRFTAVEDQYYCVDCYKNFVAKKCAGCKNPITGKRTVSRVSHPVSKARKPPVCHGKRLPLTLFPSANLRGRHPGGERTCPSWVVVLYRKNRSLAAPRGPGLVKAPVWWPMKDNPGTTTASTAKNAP
Sequence of UniProt Q16134 (Q16134 whole entry, looked up): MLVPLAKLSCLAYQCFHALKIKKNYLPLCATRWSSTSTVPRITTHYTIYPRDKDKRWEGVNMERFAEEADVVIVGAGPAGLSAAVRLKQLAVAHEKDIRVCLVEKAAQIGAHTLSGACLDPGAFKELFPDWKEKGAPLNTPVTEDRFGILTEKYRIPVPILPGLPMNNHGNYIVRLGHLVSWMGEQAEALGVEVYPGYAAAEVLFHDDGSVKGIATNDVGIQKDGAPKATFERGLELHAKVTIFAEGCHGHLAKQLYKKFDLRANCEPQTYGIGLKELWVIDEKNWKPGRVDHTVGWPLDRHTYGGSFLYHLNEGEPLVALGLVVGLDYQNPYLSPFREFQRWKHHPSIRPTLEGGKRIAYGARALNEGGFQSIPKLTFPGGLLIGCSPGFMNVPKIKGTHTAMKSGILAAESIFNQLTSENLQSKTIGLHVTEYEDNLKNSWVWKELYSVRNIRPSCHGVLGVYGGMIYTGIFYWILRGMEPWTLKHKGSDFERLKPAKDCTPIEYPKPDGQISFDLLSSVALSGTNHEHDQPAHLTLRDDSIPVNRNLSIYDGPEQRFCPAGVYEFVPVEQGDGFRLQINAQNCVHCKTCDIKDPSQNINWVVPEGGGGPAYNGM
Sequence of UniProt Q15102 (Q15102 whole entry, looked up): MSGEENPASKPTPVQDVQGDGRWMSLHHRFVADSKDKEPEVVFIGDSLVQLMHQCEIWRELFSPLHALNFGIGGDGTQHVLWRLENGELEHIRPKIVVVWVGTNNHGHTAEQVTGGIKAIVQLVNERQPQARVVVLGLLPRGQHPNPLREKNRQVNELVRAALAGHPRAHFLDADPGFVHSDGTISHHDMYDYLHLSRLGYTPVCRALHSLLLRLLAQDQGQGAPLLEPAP
Sequence of UniProt P53384 (P53384 whole entry, looked up): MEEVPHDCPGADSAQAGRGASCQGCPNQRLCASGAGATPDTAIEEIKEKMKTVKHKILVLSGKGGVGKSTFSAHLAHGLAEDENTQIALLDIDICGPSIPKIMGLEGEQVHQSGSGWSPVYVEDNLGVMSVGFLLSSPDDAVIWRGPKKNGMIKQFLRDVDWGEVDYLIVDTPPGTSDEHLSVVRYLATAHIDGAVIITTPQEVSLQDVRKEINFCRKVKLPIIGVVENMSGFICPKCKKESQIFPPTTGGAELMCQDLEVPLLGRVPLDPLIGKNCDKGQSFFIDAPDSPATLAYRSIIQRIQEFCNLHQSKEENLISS
Sequence of UniProt P56277 (P56277 whole entry): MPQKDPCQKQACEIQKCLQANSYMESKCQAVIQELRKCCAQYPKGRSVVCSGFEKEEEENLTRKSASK
Sequence of UniProt Q14657 (Q14657 whole entry): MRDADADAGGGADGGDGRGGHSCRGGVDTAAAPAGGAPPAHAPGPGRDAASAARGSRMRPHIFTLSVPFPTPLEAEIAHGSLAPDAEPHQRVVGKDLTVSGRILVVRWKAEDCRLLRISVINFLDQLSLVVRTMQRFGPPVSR

Target	log2 ratio of iodoacetamide-alkyne labeling
UniProt Q00341_C683	-0.0455 (inactive)
FOXK1 C665 (UniProt P85037)	0.531 (inactive)
NDUFA5 C17 (UniProt Q16718)	0.144 (inactive)
PCM1 C957 (UniProt Q15154)	2.43 (active)
SORD C45 (UniProt Q00796)	-0.0713 (inactive)
UniProt Q13242_C138	0.112 (inactive)
MCM6 C242 (UniProt Q14566)	0.192 (inactive)
LAGE3 C23 (UniProt Q14657)	0.594 (inactive)
SUZ12 C325 (UniProt Q15022)	1.07 (active)
PDS5A C581 (UniProt Q29RF7)	0.744 (inactive)
ESPL1 C294 (UniProt Q14674)	0.577 (inactive)
FHL1 C191 (UniProt Q13642)	-0.117 (inactive)
CNBP C140 (UniProt P62633)	0.134 (inactive)
PAFAH1B3 C55 (UniProt Q15102)	0.0597 (inactive)
PMPCA C466 (UniProt Q10713)	0.00592 (inactive)
SEC23B C767 (UniProt Q15437)	0.00601 (inactive)
UniProt Q02930_C69	1.09 (active)
HNRNPU C497 (UniProt Q00839)	0.211 (inactive)

Target	log2 ratio of iodoacetamide-alkyne labeling
UniProt P60842_C134	0.0481 (inactive)
RPL18 C134 (UniProt Q07020)	0.213 (inactive)
UniProt Q08170_C115	-0.0754 (inactive)
NUBP1 C31 (UniProt P53384)	0.626 (inactive)
ACTR3 C235 (UniProt P61158)	1.28 (active)
PITRM1 C556 (UniProt Q5JRX3)	0.0671 (inactive)
UniProt Q13247_C121	-0.0624 (inactive)
CMC4 C12 (UniProt P56277)	1.14 (active)
SPTAN1 C1930 (UniProt Q13813)	0.167 (inactive)
RRP12 C799 (UniProt Q5JTH9)	0.107 (inactive)
GABPA C338 (UniProt Q06546)	0.308 (inactive)
DYNC1H1 C3147 (UniProt Q14204)	0.433 (inactive)
AKAP12 C1399 (UniProt Q02952)	1.16 (active)
BMS1 C895 (UniProt Q14692)	0.11 (inactive)
PDCD11 C151 (UniProt Q14690)	0.508 (inactive)
UniProt Q05655_C127	0.196 (inactive)
ETFDH C561 (UniProt Q16134)	0.595 (inactive)
